Assay outcomes from PubChem.
A selection: hits, their analogues and other compounds. The true share with any hit is near 2.7%.
GLP1R ag: activates the human GLP-1 receptor. P43220. HEK293 GLP-1R CRE-luciferase, luminescence, 4-6 h; cells express a hypersensitive GLP-1R form. Potency, µM (series often up to 45.6 µM), most hits filed as activators. 0.007% of 380,000 active
Target sequence (P43220 whole entry, looked up): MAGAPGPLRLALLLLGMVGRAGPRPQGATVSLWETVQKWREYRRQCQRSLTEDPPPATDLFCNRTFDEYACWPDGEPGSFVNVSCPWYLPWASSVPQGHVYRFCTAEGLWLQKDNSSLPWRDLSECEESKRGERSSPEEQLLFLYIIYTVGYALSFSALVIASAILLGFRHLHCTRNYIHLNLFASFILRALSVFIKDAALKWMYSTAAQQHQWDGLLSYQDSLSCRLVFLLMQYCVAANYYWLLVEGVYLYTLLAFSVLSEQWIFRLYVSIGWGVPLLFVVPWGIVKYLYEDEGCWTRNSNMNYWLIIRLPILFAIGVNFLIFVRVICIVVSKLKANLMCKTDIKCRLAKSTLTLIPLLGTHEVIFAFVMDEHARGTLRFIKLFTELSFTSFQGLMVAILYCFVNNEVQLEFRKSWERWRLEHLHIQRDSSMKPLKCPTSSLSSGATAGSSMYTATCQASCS
HEK293 tox: cytotoxic in the GLP-1 receptor inverse agonist counter-screen | HEK293 cAMP-luciferase reporter cells, luminescence, 24 h | Potency, µM (titrated, usually from 38.3 µM), most hits filed as inhibitors | 0.13% of 410,000 active | AID 624418;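 further: loss of luciferase light is scored as toxicity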
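A 23 nL compound transfer followed 12 hours of cell culture at 37 deg C; exposure then lasted 24 hr. Luciferase assay detection reagent was dispensed and plates read for luminescence after a 12 min room-temperature wait.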
GLP1R inv ag: inverse agonists of human GLP-1 receptor. P43220. HEK293 GLP-1R CRE-luciferase, luminescence, 24 h; GLP-1R form is constitutively active. Potency, µM (doses to about 38.3 µM), most hits filed as inhibitors. 1.6% of 410,000 active. AID 624417; further: nearly all actives have a fitted effect of over 55% in size
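Assay principle: reduced luminescence from a cAMP-responsive reporter in HEK293 cells co-expressing a constitutively active GLP-1R. Conditions: 24 hr compound incubation, 37 deg C, 5% CO2.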
a7 integrin act: activators of alpha7 integrin expression for muscular dystrophy; alpha7betagal myoblasts, beta-gal FDG fluorescence, 48 h; Potency, µM (top dose mostly 38.3 µM), usual class: activators; 0.064% of 350,000 active; AID 624291; further: nearly all actives have a fitted effect of over 60% in size
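alpha7betagal+/- myoblasts (passage 13, 250/well) treated 48 h at 37C with compounds at 1:260 dilution of DMSO stock. Lysed, then beta-galactosidase activity read as FDG fluorescence (ex 480/em 540) after 30 min, with pre-read for autofluorescence.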
BRCA1 expr up: increases BRCA1 expression. 1.1% of 380,000 active. Potency, µM (doses to about 46.1 µM), hits mostly activators. MCF7-BRCA1-FFLuc reporter, luminescence, 48 h; response scale: scaled: vehicle 0%, 10 µM genistein 100%. AID 624202; further: nearly all actives have a fitted effect of over 80% in size
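48 h compound treatment of MCF7-BRCA1-FFLuc cells (phenol-red free MEM, 37 °C), then 15 min with luciferase substrate and luminescence imaging.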
Large screens that a line does not name were inactive. The call rests on the fitted dose curve; in most records, active means well fitted curve in the direction sought with a large enough effect; inconclusive means small, poorly fitted or top-dose-only effect, or another doubt; inactive means no such curve, though single readings can be large; an effect the other way counts as inactive or inconclusive.

COc1ccc(CCNCC(=O)Nc2ccc(C)c(Br)c2)cc1OC	GLP1R inv ag 11µM
Cn1ccnc1C(=O)c1cc(SCC(=O)NC2CC2)nc2ccccc12	none
COCc1nc2ccccc2n1Cc1ccc(C(C)(C)C)cc1	GLP1R inv ag inconclusive (no result: GLP1R ag, a7 integrin act, BRCA1 expr up)
Cc1cccc(CC(=O)NCC2CCCCC2)c1	BRCA1 expr up 10µM
O=C(COC(=O)c1ccc(Cl)cc1)NC(=O)NC1CCCC1	none
CC(=O)c1ccc(N2CCN(c3ncccn3)CC2)cc1	BRCA1 expr up 10µM
COc1ccc(CNC(=O)C2(c3cccs3)CCOCC2)cc1	none (no result: GLP1R ag, a7 integrin act, BRCA1 expr up)
Clc1ccc(C2CC(c3ccco3)n3ncnc3N2)cc1Cl (configuration not stated)	GLP1R inv ag 10µM
Cc1ccc(C(=O)Nc2ccc(S(=O)(=O)NCc3ccco3)cc2)cc1	none
Cc1cccc(OCC(O)Cn2c(=N)n(Cc3ccccc3)c3ccccc32)c1 (configuration not stated)	GLP1R inv ag inconclusive
CN(C)c1nc(-c2ccccn2)nnc1-c1ccccc1	HEK293 tox inconclusive
CN(C)C(=O)CSc1nnc(C23CC4CC(CC(C4)C2)C3)o1	BRCA1 expr up 10µM
Cc1cc(-c2ccco2)c(C#N)c2nc3ccccc3n12	BRCA1 expr up 2.8µM
O=S(=O)(O)c1c(NS(=O)(=O)c2ccccc2)ccc2ccccc12	none (no result: GLP1R ag, HEK293 tox, GLP1R inv ag, a7 integrin act)
O=C(O)c1ccc(Nc2nc3ccccc3c3nncn23)cc1	none (no result: GLP1R ag, a7 integrin act, BRCA1 expr up)
CCOC(=O)C1(Cc2ccccc2)CCCN(C(=O)C=C(C)C)C1 (configuration not stated)	BRCA1 expr up inconclusive
Cc1ccc(SCC(=O)N2c3ccccc3Sc3ccccc32)cc1	GLP1R inv ag 7.94µM
CCCCNC(=O)N(C)c1nc2ccccc2s1	BRCA1 expr up 4.47µM
Cn1c(CCNC(=O)c2ccco2)nc2cc(NC(=O)c3ccco3)ccc21	BRCA1 expr up 8.9µM
COc1ccc(NC(=O)N(C)[C@H]2C[C@H]3c4[nH]c5ccc(-c6ccc(OC)cc6)cc5c4CCN3C[C@H]2[C@H](C)O)cc1	HEK293 tox inconclusive, GLP1R inv ag 7.1µM
CCOC(=O)c1nn(-c2ccc3c(c2)CCN3C(C)=O)cc1O	GLP1R inv ag 11µM
N/C(=N\OCc1ccc([N+](=O)[O-])cc1)c1ccccn1	GLP1R inv ag 1.26µM, BRCA1 expr up inconclusive
COc1ccc(-c2nc3ccccn3c2NCc2ccc3c(c2)OCO3)cc1	GLP1R inv ag inconclusive, BRCA1 expr up 7.94µM
CC(=O)NC(CCC(N)=O)C(=O)O (configuration not stated)	none (no result: HEK293 tox, GLP1R inv ag, a7 integrin act, BRCA1 expr up)
O=C(NCC1COc2ccccc2O1)c1ccccc1 (configuration not stated)	BRCA1 expr up 7.94µM
O=C(Nc1cccc([N+](=O)[O-])c1)c1ccc2c(c1)OCCO2	BRCA1 expr up 12.6µM
CCCCCC(=O)N1C[C@H](n2cc(COC(=O)c3ccccc3)nn2)[C@@H](O)C[C@@H]1c1ccc(C)cc1	GLP1R inv ag 10µM
O=C(Nc1ccc2c(c1)CCCN2C(=O)c1cccs1)c1ccc(F)c(F)c1	GLP1R inv ag inconclusive (no result: GLP1R ag, a7 integrin act, BRCA1 expr up)
CCC(Sc1nc2cc(OC)c(OC)cc2c(=O)n1CCc1ccc(Cl)cc1)C(=O)NCCOC (configuration not stated)	none (no result: GLP1R ag, a7 integrin act, BRCA1 expr up)
CS(=O)(=O)N(CC(=O)Nc1ccc(Br)cc1)c1ccccc1Br	GLP1R inv ag inconclusive (no result: a7 integrin act)
COc1ccccc1C(=O)OCC(=O)Nc1ccc(N2CCCCC2)cc1	none (no result: GLP1R ag, HEK293 tox, GLP1R inv ag, a7 integrin act)
N/C(=N\OC(=O)COc1ccccc1)c1ccccn1	BRCA1 expr up 13µM
COc1cc(CN(C(=O)c2cccc(C)c2)c2ccccn2)cc(OC)c1OC	none (no result: GLP1R ag, a7 integrin act)
Cc1ccc2c(/C=C/c3ccc(N(C)C)cc3)ccnc2c1	none (no result: GLP1R ag, HEK293 tox, GLP1R inv ag, a7 integrin act)
CN1C(=O)c2ccccc2Sc2ccc(NC(=O)COc3ccc(Cl)cc3)cc21	GLP1R inv ag inconclusive (no result: GLP1R ag, a7 integrin act, BRCA1 expr up)
COc1ccc(Cl)cc1NC(=O)CCn1nc(C)cc1C	none (no result: GLP1R ag, a7 integrin act, BRCA1 expr up)
CCN(CC)CCNC1=NCCn2c1cc1cc(OC)ccc12	GLP1R inv ag 2.82µM
C/C(=N\NC(=O)c1ccccc1C)c1cccc([N+](=O)[O-])c1	none
CN[C@H]1C[C@H]2c3[nH]c4ccc(-c5cccc(C)c5)cc4c3CCN2C[C@H]1[C@H](C)O	HEK293 tox inconclusive, GLP1R inv ag 11µM
Cc1nc2c(ccc3nc(NC(=O)c4ccc5c(c4)OCCO5)sc32)s1	BRCA1 expr up 2.8µM
CCOC(=O)Cn1nc(-c2ccc(F)cc2)cc(Cc2ccccc2)c1=O	GLP1R inv ag 11µM
CC1=CC(C)(C)n2c(O)c(N=NC(N)=S)c3cc(C)cc1c32	HEK293 tox 2.8µM, GLP1R inv ag 2µM
CC(c1ccccc1)N(CCC(c1ccccc1)C1CCOC(C)(C)C1)C(=O)c1ccco1 (configuration not stated)	GLP1R inv ag 10µM
CC(C)(C)n1nnnc1C(c1cccs1)N1CCCc2ccccc21 (configuration not stated)	GLP1R inv ag 11µM
CC(C)CCNC(=O)C1(C)CCN1Cc1ccc2ccccc2c1 (configuration not stated)	GLP1R inv ag 10µM (no result: a7 integrin act)
Cc1ccc(Oc2c(C(N)=O)cc([N+](=O)[O-])cc2[N+](=O)[O-])cc1	HEK293 tox inconclusive, GLP1R inv ag 11µM
